Laboratory results taken from PubChem BioAssay AID1159580 (chemical genetic matrix, 2015).
Among all 5,500 compounds or so, about 2,000 (36%) were called active. About 18% were inconclusive and are not listed. Cut-off read from the data, not from the text of the source: active = normalized growth mostly below about 0.91 (no sharp cut-off); inconclusive = no clear call, values can overlap the other calls; inactive = mostly above about 0.92. The list shows a part of the results.

Assay: chemical genetic growth profiling, strain panel (AID 1159580);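 note: tested at 20 µM; growth read once vehicle control cultures reached saturation at 30 °C; 1 = growth at the plate median or of vehicle wells; lower values mean less growth of the strain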
Settings: growth OD

Measured: normalized growth

CN(C)CC[C@H](c1ccc(Cl)cc1)c1ccccn1
inactive: S. cerevisiae deletion strains, locus YJR075W, strain HOC1, stronger effect = lower value 0.994 | S. cerevisiae deletion strains, locus YKL009W, strain mrt4, stronger effect = lower value 1.01 | S. cerevisiae deletion strains, locus YKL068W, stronger effect = lower value 0.997 | S. cerevisiae deletion strains, locus YKL085W, strain MDH1 (second series), stronger effect = lower value 0.995 | S. cerevisiae deletion strains, locus YKL085W, strain MDH1, stronger effect = lower value 0.995 | S. cerevisiae deletion strains, locus YKL160W, strain elf1, stronger effect = lower value 0.994 | S. cerevisiae deletion strains, locus YKL190W, strain CNB1, stronger effect = lower value 1 | S. cerevisiae deletion strains, locus YKR001C, strain vps1, stronger effect = lower value 0.989 | S. cerevisiae deletion strains, locus YKR026C, strain gcn3, stronger effect = lower value 1 | S. cerevisiae deletion strains, locus YKR091W, strain srl3, stronger effect = lower value 1.01 | S. cerevisiae deletion strains, locus YLL001W, strain dnm1, stronger effect = lower value 0.991 | S. cerevisiae deletion strains, locus YLL026W, stronger effect = lower value 0.997 | S. cerevisiae deletion strains, locus YLL041C, strain sdh2, stronger effect = lower value 0.992 | S. cerevisiae deletion strains, locus YLR027C, strain aat2, stronger effect = lower value 1 | S. cerevisiae deletion strains, locus YLR039C, strain RIC1, stronger effect = lower value 1.04 | S. cerevisiae deletion strains, locus YLR058C, strain SHM2, stronger effect = lower value 1 | S. cerevisiae deletion strains, locus YLR102C, strain apc9, stronger effect = lower value 0.989 | S. cerevisiae deletion strains, locus YLR113W, strain HOG1, stronger effect = lower value 1.02 | S. cerevisiae deletion strains, locus YLR221C, strain rsa3, stronger effect = lower value 1.01 | S. cerevisiae deletion strains, locus YLR258W, strain gsy2, stronger effect = lower value 0.993 | S. cerevisiae deletion strains, locus YLR262C, strain YPT6 (second series), stronger effect = lower value 1.01 | S. cerevisiae deletion strains, locus YLR262C, strain YPT6, stronger effect = lower value 1 | S. cerevisiae deletion strains, locus YLR268W, strain sec22, stronger effect = lower value 0.965 | S. cerevisiae deletion strains, locus YLR320W, strain mms22, stronger effect = lower value 0.997 | S. cerevisiae deletion strains, locus YLR330W, strain CHS5, stronger effect = lower value 1.01 | S. cerevisiae deletion strains, locus YLR342W, strain FKS1 (second series), stronger effect = lower value 1.02 | S. cerevisiae deletion strains, locus YLR342W, strain FKS1, stronger effect = lower value 1 | S. cerevisiae deletion strains, locus YLR357W, strain rsc2, stronger effect = lower value 0.959 | S. cerevisiae deletion strains, locus YLR370C, strain arc18, stronger effect = lower value 1 | S. cerevisiae deletion strains, locus YLR371W, strain rom2, stronger effect = lower value 0.991 | S. cerevisiae deletion strains, locus YLR384C, strain iki3, stronger effect = lower value 0.996 | S. cerevisiae deletion strains, locus YLR418C, strain cdc73, stronger effect = lower value 0.994 | S. cerevisiae deletion strains, locus YML016C, strain PPZ1, stronger effect = lower value 1 | S. cerevisiae deletion strains, locus YML032C, strain rad52, stronger effect = lower value 0.966 | S. cerevisiae deletion strains, locus YML120C, strain ndi1, stronger effect = lower value 1.01 | S. cerevisiae deletion strains, locus YML124C, strain tub3, stronger effect = lower value 0.994 | S. cerevisiae deletion strains, locus YMR058W, strain fet3, stronger effect = lower value 1 | S. cerevisiae deletion strains, locus YMR078C, strain ctf18, stronger effect = lower value 0.993 | S. cerevisiae deletion strains, locus YMR125W, strain sto1, stronger effect = lower value 0.997 | S. cerevisiae deletion strains, locus YMR129W, stronger effect = lower value 1 | S. cerevisiae deletion strains, locus YMR205C, strain PFK2, stronger effect = lower value 1.02 | S. cerevisiae deletion strains, locus YMR223W, strain ubp8, stronger effect = lower value 1.01 | S. cerevisiae deletion strains, locus YMR231W, strain pep5, stronger effect = lower value 0.993 | S. cerevisiae deletion strains, locus YMR263W, strain SAP30, stronger effect = lower value 1.02 | S. cerevisiae deletion strains, locus YMR307W, strain GAS1, stronger effect = lower value 0.99 | S. cerevisiae deletion strains, locus YNL067W, strain RPL9B, stronger effect = lower value 0.999 | S. cerevisiae deletion strains, locus YNL071W, strain lat1, stronger effect = lower value 0.998 | S. cerevisiae deletion strains, locus YNL128W, strain TEP1, stronger effect = lower value 1.01 | S. cerevisiae deletion strains, locus YNL153C, strain GIM3, stronger effect = lower value 0.992 | S. cerevisiae deletion strains, locus YNL183C, strain NPR1, stronger effect = lower value 0.956 | S. cerevisiae deletion strains, locus YNL209W, strain ssb2, stronger effect = lower value 1 | S. cerevisiae deletion strains, locus YNL233W, strain BNI4, stronger effect = lower value 1.01 | S. cerevisiae deletion strains, locus YNL248C, strain rpa49, stronger effect = lower value 0.945 | S. cerevisiae deletion strains, locus YNL250W, strain rad50, stronger effect = lower value 0.977 | S. cerevisiae deletion strains, locus YNL271C, strain bni1, stronger effect = lower value 0.988 | S. cerevisiae deletion strains, locus YNL298W, strain CLA4, stronger effect = lower value 0.996 | S. cerevisiae deletion strains, locus YNL307C, strain MCK1, stronger effect = lower value 1 | S. cerevisiae deletion strains, locus YNL322C, strain KRE1 (second series), stronger effect = lower value 1.02 | S. cerevisiae deletion strains, locus YNL322C, strain KRE1, stronger effect = lower value 1 | S. cerevisiae deletion strains, locus YNR049C, strain mso1, stronger effect = lower value 0.996 | S. cerevisiae deletion strains, locus YNR052C, strain pop2, stronger effect = lower value 0.989 | S. cerevisiae deletion strains, locus YOL006C, strain TOP1, stronger effect = lower value 1 | S. cerevisiae deletion strains, locus YOL012C, strain htz1 0.629 | S. cerevisiae deletion strains, locus YOL147C, strain pex11, stronger effect = lower value 0.991 | S. cerevisiae deletion strains, locus YOR001W, strain rrp6, stronger effect = lower value 0.987 | S. cerevisiae deletion strains, locus YOR061W, strain CKA2, stronger effect = lower value 1.01 | S. cerevisiae deletion strains, locus YOR069W, strain VPS5, stronger effect = lower value 1 | S. cerevisiae deletion strains, locus YOR070C, strain gyp1, stronger effect = lower value 0.997 | S. cerevisiae deletion strains, locus YOR080W, strain dia2, stronger effect = lower value 0.997 | S. cerevisiae deletion strains, locus YOR083W, strain WHI5, stronger effect = lower value 0.997 | S. cerevisiae deletion strains, locus YOR106W, strain vam3, stronger effect = lower value 1.01 | S. cerevisiae deletion strains, locus YOR136W, strain idh2, stronger effect = lower value 0.992 | S. cerevisiae deletion strains, locus YOR144C, strain elg1, stronger effect = lower value 0.988 | S. cerevisiae deletion strains, locus YOR184W, strain ser1, stronger effect = lower value 1.02 | S. cerevisiae deletion strains, locus YOR231W, strain MKK1, stronger effect = lower value 0.998 | S. cerevisiae deletion strains, locus YOR265W, strain rbl2, stronger effect = lower value 1 | S. cerevisiae deletion strains, locus YOR270C, strain vph1, stronger effect = lower value 1.01 | S. cerevisiae deletion strains, locus YOR290C, strain snf2, stronger effect = lower value 0.998 | S. cerevisiae deletion strains, locus YOR316C, strain cot1, stronger effect = lower value 0.995 | S. cerevisiae deletion strains, locus YPL051W, strain arl3, stronger effect = lower value 1.01 | S. cerevisiae deletion strains, locus YPL055C, strain LGE1, stronger effect = lower value 1.02 | S. cerevisiae deletion strains, locus YPL078C, strain atp4, stronger effect = lower value 0.989 | S. cerevisiae deletion strains, locus YPL106C, strain sse1, stronger effect = lower value 1.01 | S. cerevisiae deletion strains, locus YPL240C, strain hsp82, stronger effect = lower value 0.997 | S. cerevisiae deletion strains, locus YPL241C, strain CIN2, stronger effect = lower value 1 | S. cerevisiae deletion strains, locus YPL256C, strain CLN2, stronger effect = lower value 0.985 | S. cerevisiae deletion strains, locus YPR119W, strain clb2, stronger effect = lower value 0.989 | S. cerevisiae deletion strains, locus YPR141C, strain kar3, stronger effect = lower value 0.98 | S. cerevisiae deletion strains, locus YPR163C, strain tif3, stronger effect = lower value 0.992 | S. cerevisiae deletion strains, locus YPR167C, strain met16, stronger effect = lower value 0.994 | S. cerevisiae deletion strains, strain wtn01, stronger effect = lower value 0.995 | S. cerevisiae strains, strain wild type, stronger effect = lower value 1.01
